The text below walks through data of PubChem BioAssay (Tox21).

The target of assay [1] is Retinoic acid receptor RXR-alpha (Homo sapiens) (UniProt P19793). The assay can be described thus: qHTS assay to identify small molecule agonists of the RXR signaling pathway (AID 1159527; calls by dose curve; note: nearly all actives have a fitted effect of over 35% in size). The method in brief:
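Reporter activation is measured as beta-lactamase activity via FRET substrate cleavage (emission 460/530 nm) in HEK 293T cells expressing an RXR-alpha-driven bla construct, following 16 hr compound exposure at 37 C.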
On the technique in general: In qHTS, concentration-response curves come from the screen itself.

Assay [2] in a line: qHTS assay to identify small molecule agonists of the RXR signaling pathway - cell viability counter screen (AID 1159529). Note: series mostly up to about 77 µM; nearly all actives have a fitted effect of over 50% in size. A digest of the protocol: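 Tox21 10K compounds were tested for cytotoxicity against GeneBLAzer RXR-alpha HEK 293T cells grown in 2% charcoal-stripped FBS. Exposure lasted 16 hr at 37 C, 5% CO2; viability read by CellTiter-Glo luminescence.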
Assay [3] in a line: qHTS assay to identify small molecule antagonists of the retinoid acid receptor (RAR) signaling pathway - cell viability counter screen (AID 1159551). Note: nearly all actives have a fitted effect of over 35% in size. The method in brief: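 C3RL4 RARE-luciferase cells, 1,000/well, incubated overnight, then dosed with compound plus 1 uM retinol (final). After 6 hr at 37 C, viability read by CellTiter-Glo ATP luminescence following 30 min at room temperature.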

The nature of assay [4]: qHTS assay to identify small molecule antagonists of the retinoic acid receptor (RAR) signaling pathway (AID 1159552; note: nearly all actives have a fitted effect of over 50% in size). The method in brief: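 Overnight-plated C3RL4 reporter cells get compound, then retinol to 1 uM final; plates sit 6 hr at 37 C, 5% CO2. A luciferase reagent is added and light output recorded after 30 min at room temperature.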
The nature of assay [5]: qHTS assay to identify small molecule agonists of the retinoic acid receptor (RAR) signaling pathway (AID 1159553). Note: potency is the fitted concentration of half-maximal effect. The method in brief:
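C3RL4 RARE-luciferase cells were seeded at 1,000/well and grown overnight at 37 C, then exposed to compounds for 6 hr at 37 C, 5% CO2. Luciferase reagent was added and luminescence was read after 30 min at room temperature.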

Assay [6] is described as follows: qHTS assay to identify small molecule antagonists of the estrogen related receptor (ERR) signaling pathway from Tox21 library - cell viability counter screen (AID 1224834). Note: nearly all actives have a fitted effect of over 30% in size. A digest of the protocol: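 ERR reporter cells, 2,000 per well, rested 6 h, then exposed to compound in DMSO for 17.5 hours at 37 C. Viability read as fluorescence after 30 min with CellTiter-Fluor.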

Assay [7] concerns the target Luciferin 4-monooxygenase (Photinus pyralis) (UniProt P08659). The assay can be described thus: qHTS assay to identify small molecule inhibitors of firefly luciferase (AID 1224835). Note: nearly all actives have a fitted effect of over 25% in size. Note: potency is the fitted concentration of half-maximal effect. The method in brief:
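Quantitative HTS format; KM concentrations of both substrates. Purified P. pyralis FLuc activity quantified from luminescence images.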

A short description of assay [8]: qHTS assay to identify small molecule agonists of the constitutive androstane receptor (CAR) signaling pathway - cell viability counter screen (AID 1224836). Note: series mostly up to about 92 µM; nearly all actives have a fitted effect of over 45% in size. The method in brief: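 Fluorescence from CellTiter-Fluor indicates live cells after 23 h exposure. The human hepatoma line expresses hCAR and a CYP2B6-2.2kb reporter. Incubation medium contains 0.75 uM PK11195 (final).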

Assay [9] in a line: qHTS assay to identify small molecule antagonists of the constitutive androstane receptor (CAR) signaling pathway - cell viability counter screen (AID 1224837). Note: series mostly up to about 92 µM; nearly all actives have a fitted effect of over 45% in size. The method in brief:
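HepG2 cells stably carrying hCAR and CYP2B6-2.2kb reporter, stimulated with 50 nM CITCO and compounds at 15 concentrations for 23 h at 37 C. Viability measured by CellTiter-Fluor fluorescence.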

For assay [10], the target named is Nuclear receptor subfamily 1 group I member 3 (Homo sapiens) (UniProt Q14994). As to the kind of experiment: qHTS assay to identify small molecule antagonists of the constitutive androstane receptor (CAR) signaling pathway (AID 1224838). Note: nearly all actives have a fitted effect of over 40% in size. A digest of the protocol:
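HepG2 cells stably carrying hCAR and a CYP2B6-2.2kb luciferase reporter, seeded 4 hrs before compound (15 concentrations). Stimulated with 50 nM CITCO for 24 hr at 37 C. ONE-Glo luminescence read after 30 min at room temperature.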

Assay [11] has the same target. As to the kind of experiment: qHTS assay to identify small molecule agonists of the constitutive androstane receptor (CAR) signaling pathway (AID 1224839). For activation: series mostly up to about 92 µM. Note: nearly all actives have a fitted effect of over 15% in size. Note: potency is the fitted concentration of half-maximal effect. A digest of the protocol:
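Stable hCAR/CYP2B6-2.2kb HepG2 line in DMEM with 10% FBS; compounds (15 concentrations) and 0.75 uM PK11195 final, 24 h at 37 C/5% CO2, then ONE-Glo luminescence after 30 min.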

Assay [12] is described as follows: qHTS assay to identify small molecule antagonists of the estrogen related receptor signaling pathway with the pleiotropic PPARgamma coactivator (PGC) from Tox21 10K library - cell viability counter screen (AID 1224840; active = well fitted cell-killing curve with a large enough effect in the repeat runs, not every such curve was filed as active; note: nearly all actives have a fitted effect of over 40% in size). A digest of the protocol:
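PGC/ERR cells (2,000/well) plated 6 h, then compound-treated for 17.5 h at 37 C. Viability measured by CellTiter-Fluor fluorescence after 30 min at 37 C, multiplexed with the pathway assay.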

The target of assay [13] is Thyrotropin receptor (Homo sapiens) (UniProt P16473). The assay can be described thus: qHTS assay to identify small molecule agonists of the thyroid stimulating hormone receptor (TSHR) signaling pathway (AID 1224843; calls by dose curve; note: nearly all actives have a fitted effect of over 45% in size). The method in brief: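 TSHR-expressing HEK293 cells (800 per well) were exposed to compounds for 30 min at room temperature. cAMP was then detected by HTRF competition with cAMP-d2 and anti-cAMP cryptate, read after 1 h at room temperature. Fifteen concentrations, triplicate.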

Assay [14] is described as follows: qHTS assay to identify small molecule agonists of H2AX (AID 1224845; active = well fitted activation curve with a large enough effect in the signal ratio in the repeat runs, not every such curve was filed as active; the % refers to the signal ratio). A digest of the protocol:
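Wild-type CHO-K1 cells plated overnight, then exposed 3 hr at 37C to compounds at 15 concentrations (0.76% DMSO). Lysed, then HTRF anti-pH2AX(S139)-cryptate/anti-H2AX-d2 detection after 24 hr at room temperature; emissions 665 and 620 nm.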

Assay [15] can be described thus: qHTS assay to identify small molecule agonists of the hypoxia (HIF-1) signaling pathway (AID 1224846; active = well fitted activation curve with a large enough effect in the signal ratio in the repeat runs, not every such curve was filed as active; the % refers to the signal ratio). The method in brief: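 HRE-bla ME-180 beta-lactamase reporter cells in medium with 0.5% dialyzed FBS, pre-incubated 5 h then exposed to compounds 17 h at 37C, 5% CO2; reporter induction read with CCF4-AM FRET substrate.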
The nature of assay [16]: qHTS assay to identify small molecule agonists of H2AX - cell viability counter screen (AID 1224847; calls by dose curve; note: top concentration of the series differs between compounds; nearly all actives have a fitted effect of over 30% in size). A digest of the protocol: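 Viability of CHO-K1 (wild type) cells after 3 hr compound exposure was measured by CellTiter-Glo luminescence.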
The nature of assay [17]: qHTS assay to identify small molecule agonists of the hypoxia (HIF-1) signaling pathway - cell viability counter screen (AID 1224844; calls by dose curve; note: nearly all actives have a fitted effect of over 50% in size). The method in brief:
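HRE-bla ME-180 cells, 2,000/well in 0.5% dialyzed FBS medium, treated 17 h at 37C with compounds. Viability read in the same wells as the bla reporter, by CellTiter-Glo luminescence after 30 min at room temperature.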

Inconclusive results are not listed. Unmarked numbers belong to inactive results. Calls of active or inactive are those of the source. Unless noted, calls come from the whole dose curve; as a rule, active = well fitted curve in the direction sought with a large enough effect in the repeat runs; inconclusive = weak or mixed curves; inactive = no such curve, though single readings can be large; an effect the other way counts as inactive or inconclusive.

Luciferin 4-monooxygenase (Photinus pyralis), sequence (P08659 whole entry, looked up): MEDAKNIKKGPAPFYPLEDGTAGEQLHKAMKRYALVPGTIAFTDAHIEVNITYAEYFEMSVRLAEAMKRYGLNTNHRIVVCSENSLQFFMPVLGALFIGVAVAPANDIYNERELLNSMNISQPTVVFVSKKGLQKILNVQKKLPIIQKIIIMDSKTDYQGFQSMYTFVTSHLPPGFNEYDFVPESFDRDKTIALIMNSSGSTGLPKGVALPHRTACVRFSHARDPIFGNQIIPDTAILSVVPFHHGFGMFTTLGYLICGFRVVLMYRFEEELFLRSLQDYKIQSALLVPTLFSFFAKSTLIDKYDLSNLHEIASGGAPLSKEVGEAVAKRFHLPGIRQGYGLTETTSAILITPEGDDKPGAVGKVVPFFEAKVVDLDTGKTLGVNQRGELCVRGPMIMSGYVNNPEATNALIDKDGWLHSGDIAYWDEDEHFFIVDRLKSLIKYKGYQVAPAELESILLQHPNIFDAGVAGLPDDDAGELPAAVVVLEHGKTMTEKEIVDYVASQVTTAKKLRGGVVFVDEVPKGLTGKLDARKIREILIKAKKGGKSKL
Thyrotropin receptor (Homo sapiens), sequence (P16473 whole entry, looked up): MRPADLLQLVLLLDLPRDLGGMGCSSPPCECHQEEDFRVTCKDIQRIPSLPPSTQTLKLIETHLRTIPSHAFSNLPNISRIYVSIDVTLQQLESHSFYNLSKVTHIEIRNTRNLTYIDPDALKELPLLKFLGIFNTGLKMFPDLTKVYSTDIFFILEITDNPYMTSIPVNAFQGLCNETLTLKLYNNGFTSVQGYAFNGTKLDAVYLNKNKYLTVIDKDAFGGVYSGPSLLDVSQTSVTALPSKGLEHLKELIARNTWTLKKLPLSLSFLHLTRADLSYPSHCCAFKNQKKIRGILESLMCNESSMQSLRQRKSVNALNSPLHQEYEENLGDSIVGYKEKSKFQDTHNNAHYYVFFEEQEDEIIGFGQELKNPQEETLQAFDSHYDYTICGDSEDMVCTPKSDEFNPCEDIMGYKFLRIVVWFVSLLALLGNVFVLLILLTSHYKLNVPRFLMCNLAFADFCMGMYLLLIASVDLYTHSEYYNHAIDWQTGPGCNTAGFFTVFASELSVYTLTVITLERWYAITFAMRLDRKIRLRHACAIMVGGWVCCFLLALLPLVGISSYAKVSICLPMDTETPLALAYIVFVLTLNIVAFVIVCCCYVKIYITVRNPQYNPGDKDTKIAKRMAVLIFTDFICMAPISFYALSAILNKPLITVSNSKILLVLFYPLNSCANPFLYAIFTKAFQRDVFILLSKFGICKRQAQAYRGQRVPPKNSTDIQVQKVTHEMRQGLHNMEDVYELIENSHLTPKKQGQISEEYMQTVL
Nuclear receptor subfamily 1 group I member 3 (Homo sapiens), sequence (Q14994 whole entry, looked up): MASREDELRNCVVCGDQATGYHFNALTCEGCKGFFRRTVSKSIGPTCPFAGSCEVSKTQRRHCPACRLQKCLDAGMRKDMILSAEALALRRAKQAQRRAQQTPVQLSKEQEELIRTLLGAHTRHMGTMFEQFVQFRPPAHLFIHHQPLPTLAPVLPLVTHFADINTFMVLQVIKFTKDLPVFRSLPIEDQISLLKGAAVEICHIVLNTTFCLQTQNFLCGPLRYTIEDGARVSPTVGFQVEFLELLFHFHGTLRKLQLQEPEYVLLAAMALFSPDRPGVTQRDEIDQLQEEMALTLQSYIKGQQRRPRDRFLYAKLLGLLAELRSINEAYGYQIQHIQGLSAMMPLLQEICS
Retinoic acid receptor RXR-alpha (Homo sapiens), sequence (P19793 whole entry, looked up): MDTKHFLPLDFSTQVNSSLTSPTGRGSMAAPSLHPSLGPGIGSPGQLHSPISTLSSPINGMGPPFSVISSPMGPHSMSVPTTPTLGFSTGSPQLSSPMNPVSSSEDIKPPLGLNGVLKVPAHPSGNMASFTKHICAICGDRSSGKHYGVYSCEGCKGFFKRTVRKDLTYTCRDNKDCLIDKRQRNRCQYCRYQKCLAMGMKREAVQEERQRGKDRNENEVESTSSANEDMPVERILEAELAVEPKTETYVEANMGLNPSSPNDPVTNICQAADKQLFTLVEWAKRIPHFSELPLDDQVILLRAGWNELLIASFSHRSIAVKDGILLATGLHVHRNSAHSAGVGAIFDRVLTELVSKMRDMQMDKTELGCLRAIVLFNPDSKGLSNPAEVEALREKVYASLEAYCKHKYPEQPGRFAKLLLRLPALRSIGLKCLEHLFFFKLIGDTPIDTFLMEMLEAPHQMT

Turning to `CC(=O)OC1CCCCC1C(C)(C)C` (stereo not drawn), the Potency entry in [1], in assay [5], in assay [7], in assay [10] and in [11] was “inactive” each time. Besides, the molecule was called inactive in assay [2], in [3], in assay [4], in assay [6], in assay [8] and in assay [9]. The molecule was classed as inactive in assay [12], in [13], in assay [14], in assay [15] and in [16].

On to `COC(=O)c1cccc(Cl)c1`, for which the Potency result in assay [1], in [5], in assay [7] and in assay [10] was “inactive” in each case. Besides, the molecule was classed as inactive in [2], in [3], in [4], in assay [6], in assay [8] and in assay [9]. In addition, the molecule was called inactive in assay [12], in assay [13], in [17], in [14], in [15] and in assay [16].

For `O=C1OCCO1`, the Potency result in [1], in assay [5] and in assay [7] was “inactive” each time. Besides, the outcome in [2], in assay [3], in assay [4], in [6], in assay [8] and in [9] was inactive. Besides, the result in assay [12], in [13], in [17], in [14], in [15] and in assay [16] was inactive.

Consider `CO[C@@]1(NC(=O)Cc2cccs2)C(=O)N2C(C(=O)O)=C(COC(N)=O)CS[C@@H]21`, for which the Potency entry in assay [1], in assay [5], in assay [7] and in assay [11] was “inactive” each time. For the same molecule, the result in assay [2], in assay [3], in assay [4], in assay [6], in assay [8] and in assay [12] was inactive. The result in assay [13], in assay [14] and in assay [16] was inactive.

With `Cc1ccc2c(c1)C(=O)c1ccccc1C2=O`, the Potency entry in [1] and in [10] was “inactive” in each case. Besides, the outcome in [2], in assay [3], in assay [4], in assay [6], in assay [8] and in [9] was inactive. Besides, the result in assay [12], in assay [13], in [17], in assay [15] and in [16] was inactive. Besides, the Potency is 4.31 µM (active) in assay [5], 14.1 µM (active) in [7] and 27.2 µM (active) in [11].

Turning to `COC(=O)c1cc(Cl)cc(Cl)c1`, the Potency entry in assay [1], in [5], in [7] and in assay [10] was “inactive” in each case. For the same molecule, the result in [2], in assay [3], in assay [4], in assay [6], in assay [8] and in assay [9] was inactive. Further, the result in [12], in assay [13], in assay [14], in assay [15] and in [16] was inactive.

On to `NCC1(Cc2noc(=O)[nH]2)CCCCC1`, for which the Potency result in [1], in [5], in assay [7] and in assay [11] was “inactive” each time. Further, the molecule was classed as inactive in assay [2], in assay [3], in assay [4], in assay [6], in assay [8] and in assay [12]. Moreover, the molecule was classed as inactive in [13], in [17], in assay [14], in [15] and in [16].

Take `CCCCCCCCCCCCCCCCCC#N`: the Potency result in assay [1], in assay [5], in assay [7], in assay [10] and in assay [11] was “inactive” each time. For the same molecule, the outcome in [2], in [3], in assay [4], in [6], in assay [8] and in [9] was inactive. The molecule was classed as inactive in assay [12], in assay [13], in assay [14], in assay [15] and in [16].

Take `COC(=O)CCCCC(CCSS/C(CCO)=C(\C)N(C=O)Cc1cnc(C)nc1N)SC(C)=O` (stereo not drawn): the Potency entry in [1], in [5], in assay [7], in assay [10] and in [11] was “inactive” throughout. For the same molecule, the call in assay [2], in [3], in [4], in assay [6], in assay [8] and in [9] was inactive. Besides, the molecule was called inactive in [12], in assay [13], in [14], in assay [15] and in assay [16].
